Screens from PubChem.
CRFBP-R2 block: antagonists of CRF-binding protein/CRF-R2 receptor complex | HEK293 CRF-R2/CRF-BP, CRF-induced calcium fluorescence | inhibition, % at 11.8 µM | hit rate 0.59% among 350,000;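 active = inhibition of the ligand-induced calcium signal above about 50% at the single tested concentration, limit read from the data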
CRFBP-R2 agonist: CRF-BP/CRF-R2 complex agonism; HEK293 CRF-R2/CRF-BP, calcium dye fluorescence (FLIPR); percent of saturating CRF peptide response; AID 588473; activation, % at 13.2 µM; hit rate 0.46% among 350,000;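 active = activation of at least 50%, plus an integration ratio under a set limit after plate pattern correction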
iPSC survival up: enhancers of human iPSC single-cell survival. survival enhancement, % at 20 µM. hiPSC single-cell survival, ATPlite luminescence; 100% = ROCK inhibitor wells, 0% = DMSO. hit rate 0.044% among 360,000. AID 602274; in the data active = survival enhancement above about 18%;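 note: cells exposed to compounds for 16 hours before the ATP read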
SKN-1 inh: blocks SKN-1 activity in C. elegans; C. elegans VP596 Pgst-4::GFP/RFP ratio, acrylamide-induced, 24 h; inhibition, % at 21.8 µM; hit rate 0.49% among 360,000; AID 624304;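 active = interference check ratio from 0.5 to 1.5 plus GFP to RFP signal ratio inhibition reaching or exceeding a fixed threshold, cut at about 30% in these data, passing the limit was not always enough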
TAG inh: inhibitors of triacylglycerol accumulation. H9c2 cells, Nile Red lipid (TAG) fluorescence; cells loaded with 200 µM oleic acid. inhibition, % at 12.5 µM. hit rate 0.66% among 230,000;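 active = pattern-corrected inhibition of lipid staining of at least 50% with the nuclear-stain viability signal not falling by more than 50%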
H9c2 protect: myocardial damage modulation in H9c2 cells. H9c2 cardiomyocytes, H2O2 injury protection, ATPLite, 2 h. protection from H2O2 cell death, % at 20 µM. hit rate 0.63% among 360,000;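 active = compounds giving at least 50% protection of heart cells from peroxide-induced death in the single-dose screen, raw or plate-pattern-corrected value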
Each line names hits and unclear results; the compound was inactive in the other large screens. This is a sample that favours compounds with a hit; in the whole collection about 2.5% have one here.

O=C(COc1cccc2ccccc12)N/N=C/c1ccccc1OCc1ccc(C(=O)O)cc1	none
FC(F)(F)c1cc(-c2ccccc2)nc(NC2CCCC2)n1	SKN-1 inh 36.7
Clc1cccc(CSc2ccc(-c3ccco3)nn2)c1	SKN-1 inh 67
C=CC[n+]1ccc(/C=C2\C=Cc3cc(C)ccc3N2CC)c2ccccc21	SKN-1 inh 38
Cc1[nH]c2ccccc2c1/C=N/Nc1ccccc1[N+](=O)[O-]	TAG inh 60
COc1ccc(-c2ccc3c(=O)cc(-c4ccsc4)oc3c2)cn1	SKN-1 inh 47.3
C1=C(c2ccccc2)Nc2ncnn2C1c1ccccc1 (stereo not drawn)	none
Cc1cc2ccccc2n1CCNC(=O)C1CCCCC1	none
O=C(N/N=C/c1nn(-c2ccccc2)cc1-c1ccccc1)c1ccncc1	H9c2 protect 62.3 (no result: TAG inh)
COc1ccc([C@]2(C(C)C)ON(c3ccccc3C(F)(F)F)C2=O)cc1	none
O=C(N/N=C/c1ccccc1)c1ccc(CN2C(=O)c3cccc4cccc2c34)cc1	none (no result: TAG inh)
O=[N+]([O-])c1ccc(OCc2cnc(Cl)s2)cc1	SKN-1 inh 54.1
CCN(CC)C(=O)c1ccc2c3c(cccc13)C(=O)N(CCc1ccc(OC)c(OC)c1)C2=O	H9c2 protect 71.3 (no result: TAG inh)
COc1ccc2c(c1)c1ccc3c(c1n2C)C(=O)C=CC3=O	iPSC survival up 28.5 (no result: TAG inh)
CC(C)c1ccc([C@@H]2O[C@H](CCc3ccccc3)CC3=C2C(=O)OC(C)(C)O3)cc1	none (no result: CRFBP-R2 block, CRFBP-R2 agonist, TAG inh, H9c2 protect)
CC1(C(=O)Nc2cccc(OC(F)(F)F)c2)Cc2c(-c3ccc(C(N)=O)cc3)ccnc2O1 (stereo not drawn)	H9c2 protect 55.5 (no result: CRFBP-R2 block, CRFBP-R2 agonist)
Cc1cccc2cc(/C=N/NC(=O)c3ccccc3O)c(Cl)nc12	CRFBP-R2 agonist 55
N#C/C(=C\c1cccn1-c1ccccc1)C(=O)NC1CCCCC1	CRFBP-R2 block 127 (no result: TAG inh)
O=C(CSc1nc(-c2ccc(F)cc2)nc2c1Cc1ccccc1O2)Nc1cccc(C(=O)O)c1	none
O=C(/C=C/Sc1ccccc1)c1ccc(Cl)cc1	SKN-1 inh 35.7 (no result: TAG inh)
COc1cc(C(=O)N2CCN(c3cccc(C)c3C)CC2)cc(OC)c1OC	TAG inh 55.7
O=C(O)CCCN1C(=O)/C(=C\c2ccc(-c3nc4ccccc4s3)o2)SC1=S	CRFBP-R2 agonist 109.0
CCCCC[C@@H](C)N1C[C@H](COCc2ccccc2)Oc2cc(N3CCC[C@@H]3COC)ccc2S1(=O)=O	none (no result: CRFBP-R2 block, CRFBP-R2 agonist, TAG inh, H9c2 protect)
Cc1c(C(=O)N2CCN(S(=O)(=O)c3ccccc3F)CC2)oc2c(Cl)cccc12	SKN-1 inh 44.7
CC(=O)Nc1cc(-c2cccc(CO)c2)cn2c(-c3ccc(F)cc3)cnc12	none (no result: CRFBP-R2 block, CRFBP-R2 agonist)
COc1ccc(Cc2nnc(NC(=O)Nc3ccc(C)cc3)s2)cc1OC	CRFBP-R2 block 83 (no result: TAG inh)
CC(OC(=O)c1ccc(S(=O)(=O)NCc2ccco2)cc1)C(=O)Nc1ccc(Cl)cn1 (stereo not drawn)	CRFBP-R2 agonist 99.5
Cc1ccc(S(=O)(=O)c2c(N)n(Cc3ccco3)c3nc4ccccc4nc23)cc1	none (no result: TAG inh)
Cc1sc2nc[nH]c(=O)c2c1-c1ccc(F)cc1	none
c1ccc(-c2nc(-c3ccc(-c4ccon4)s3)no2)cc1	none
O=C(CSc1nc2ccccc2c(=O)[nH]1)Nc1ccc(Br)cc1	none
COc1ccc(OC)c(/C=N/NC(=O)CCc2ccc(O)c(O)c2)c1	H9c2 protect 51 (no result: TAG inh)
Cc1sc2ncnc(OCC(=O)NC(C)C)c2c1C	CRFBP-R2 block 90 (no result: TAG inh)
c1ccc(-c2noc(CN3CCN(c4cnccn4)CC3)n2)cc1	CRFBP-R2 block 73.6
COc1cccc(/C=N\NC(=O)C2C(=O)NCC2c2ccccc2)c1O (stereo not drawn)	H9c2 protect 72
N#CC1=C(N)OC2=C(C(=O)CC(c3ccccc3)C2)C1c1ccc2c(c1)OCO2 (stereo not drawn)	CRFBP-R2 block 59 (no result: TAG inh)
O=[N+]([O-])c1ccc(COc2ccc(CN3CCOCC3)cc2)cc1	none
OCCOc1ccc(CN2CCN(CCCc3ccccc3)C(CCO)C2)cc1 (stereo not drawn)	none
c1csc(-c2csc(-c3cccs3)n2)c1	SKN-1 inh 93
O=[N+]([O-])c1ccc2cn(-c3ccccc3)nc2c1	SKN-1 inh 57
NS(=O)(=O)c1ccc(NC(=O)CSc2nnc(C3CC3)n2C2CC2)cc1	none
COc1ccc(-c2nc(-c3ccncc3)no2)cc1	none (no result: TAG inh)
Cn1c2ccccc2c2cc(/C=N/NC(=O)c3cc(O)cc(O)c3)ccc21	none
COc1ccc(/C(O)=C2/C(=O)C(=O)N(CCN(C)C)C2c2cccnc2)cc1C (stereo not drawn)	CRFBP-R2 agonist 94.3
CCOc1ccccc1C(=O)Nc1ccc(S(=O)(=O)N2CCN(C)CC2)cc1	none
COc1ccc(C2CC(c3c(O)cc(C)oc3=O)=NCCS2)c(OC)c1 (stereo not drawn)	none
Oc1c(Br)cc(Br)cc1C=Nc1cccc2ncccc12	H9c2 protect 64
COc1ccc(-c2oc3ccc(-c4cc(OC)c(OC)c(OC)c4)cc3c2-c2ccc(OC)cc2)cc1	none (no result: iPSC survival up, SKN-1 inh, TAG inh, H9c2 protect)
CC1=C/C(=C(/c2cc(C)c(O)c(Br)c2)c2ccccc2S(=O)(=O)O)C=C(Br)C1=O	SKN-1 inh 50.5 (no result: TAG inh)
O=C(O)c1ccc(NC2=C(Cl)C(=O)c3ccccc3C2=O)cc1	CRFBP-R2 block 101.2
COc1ccc(CCN2C(=O)c3cccc4cccc(c34)C2=O)cc1OC	none (no result: TAG inh)
CCCCCCC[C@@H](C/C=C/CCC(=O)N(C)C/C(=C/Cl)C/C(=C\C(=O)N1CC(OC)=CC1=O)OC)OC	iPSC survival up 34.8
Cn1cc(CCC(=O)NCc2ccc(Cl)cc2)c2ccccc21	none (no result: TAG inh)
CCCCCCCCSc1nnc2[nH]c(=O)cc(N)n12	none (no result: TAG inh)
Cc1cccc([N+](=O)[O-])c1NC(=O)CSc1nnc2ccccn12	none
Cc1cccc(C)c1NC(=S)NC(=O)c1cccc(Cl)c1	none (no result: CRFBP-R2 block, CRFBP-R2 agonist, TAG inh)
O=C(CSc1nnc(NCc2ccccc2)s1)N1CCOCC1	none (no result: TAG inh)
CCn1c(COc2ccccc2OC)nc2ccccc21	none (no result: TAG inh)
Cc1ccc(CC2(C)C(=O)Nc3c(Cl)ccc(Cl)c32)cc1 (stereo not drawn)	none (no result: CRFBP-R2 block, CRFBP-R2 agonist)
Cn1c(=O)c(C(=O)NCc2ccccc2Cl)c(O)c2ccccc21	CRFBP-R2 block 65 (no result: TAG inh)
CCCOc1ccc(N2C(=O)CC(N(CCc3ccc(OC)cc3)C(=O)c3cccc(F)c3)C2=O)cc1 (stereo not drawn)	SKN-1 inh 35.4
